In PubChem BioAssay AID602248 (The Scripps Research Institute Molecular Screening Center, 2012) one finds activation data, which are given here for 90 molecules.

Among all 360,000 compounds or so, about 1,700 (0.47%) were called active. The entries come from a sample that favours actives as a whole. Values without a mark were called inactive. Cut-off read from the data, not from the text of the source: active = activation above about 15%; inactive = the rest.

This test can be described thus: counter-screen for M1 agonists: effect in parental CHO-K1 cells (AID 602248).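 Note: untransfected CHO-K1 host cells lacking M1 receptor as counterscreen.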 To be noted: Fluo-8 calcium fluorescence, at 3 µM, hits give high values, scaled to maximal ATP response, vehicle zero.
As to `Cc1ccc(N)cc1-n1c(C)ccc1C`, the activation is 0.3%.

On to `COc1cc(OC)cc(C(=O)NNC(=O)CCOc2ccccc2OC)c1`, for which the activation is 0.49%.

As to `CCn1c(SCC(=O)Nc2ccccc2F)nc2c(c1=O)SC(C)C2` (stereo not given), the activation is 3.19%.

Regarding `CC(C)(c1ccccc1)c1ccc(OCCN2CCCC2)cc1`, the activation is 1.86%.

With `CC(C)C(=O)NCC(c1cccs1)S(=O)(=O)c1ccc(F)cc1` (stereo not given), the activation is 2.59%.

In the case of `CC(OC(=O)CN1C(=O)C2CCCCC2C1=O)C(=O)Nc1ncc(Cl)cc1Cl` (stereo not given), the activation was 0.87%.

Regarding `O=C(OCCN=C1NS(=O)(=O)c2ccccc21)c1cccc([N+](=O)[O-])c1`, the activation is 1.57%.

For the molecule `Clc1ccc(CSc2nnc([C@@H]3CCCN3)o2)cc1`, the activation is 0.78%.

Turning to `Cc1cccc(C(=O)N2CCc3c([nH]c4ccccc34)C2CC(C)C)n1` (stereo not given), the activation was 16.4% (active).

For `COc1cc(/C=C/C(=O)O)cc(S(=O)(=O)Nc2ccccc2C(=O)NCCc2ccccc2)c1OC`, the activation is -0.11%.

Regarding `Cc1ccc(C(=O)N/C(=C/c2ccco2)C(=O)NCCc2c[nH]c3ccccc23)cc1C`, the activation is 1.71%.

Take `Cc1cc(C(=O)NNC(=S)Nc2ccccc2C)cs1`: the activation is 7.73%.

As for `Cc1nn(CCOc2ccccc2)c(=O)n1-c1ccccc1F`, the activation was 0.58%.

Consider `O=C(O)CCCC(=O)Nc1ccc(Oc2cccc(C(F)(F)F)c2)nc1`, for which the activation was 0.38%.

As for `CCC(C)c1ccccc1N1CC(C(=O)N2CCN(S(=O)(=O)c3ccc(F)cc3)CC2)CC1=O` (stereo not given), the activation is 1.26%.

In the case of `CC12CN3CC(C)(CN(C1)C3c1ccc(Cl)cc1Cl)C2=O` (stereo not given), the activation was -0.45%.

For the molecule `CC(O)CNCCOc1cccc(Oc2ccccc2)c1` (stereo not given), the activation is 1.52%.

In the case of `COc1cccc(CNCCc2c[nH]c3ccccc23)c1OCc1ccccc1F`, the activation is 23.3% (active).

With `CC(C)(c1ccccc1)c1ccc(OCCN)cc1`, the activation was 16.5% (active).

Consider `Oc1ccc2ccc3cccc[n+]3c2c1`, for which the activation is 25.3% (active).

For the molecule `CCN1CCC(=NNC(=O)c2ccc(C)c([N+](=O)[O-])c2)CC1`, the activation was 0.82%.

For the molecule `O=C(CCc1ccccc1)Nc1nn[nH]n1`, the activation was 1.57%.

Consider `O=C(/C=C(O)/C=C/c1ccc(O)cc1)/C=C/c1ccc(O)cc1`, for which the activation was 46.7% (active).

Regarding `CC(C(=O)N1CCc2ccccc21)N(C)CC(=O)Nc1ccc(F)cc1` (stereo not given), the activation is 1.77%.

Turning to `O=C(CN(CC1CCCO1)C(=O)CNS(=O)(=O)c1ccc(F)cc1)NCc1ccco1` (stereo not given), the activation was 1.1%.

As for `OCC1(Cc2ccccc2C(F)(F)F)CCN(Cc2ccncc2)CC1`, the activation was 1.74%.

As for `CC(=O)Oc1ccc(Cn2c(C)c(C(=O)NCc3ccc(C#N)cc3)sc2=O)cc1`, the activation was 31.7% (active).

Consider `O=C(CCCN=C1NS(=O)(=O)c2ccccc21)OCC(=O)c1ccc(F)c(F)c1`, for which the activation is 16.5% (active).

`CC1CCC(NC(=O)CN(C)S(=O)(=O)c2ccc3c(c2)c(=O)n(C)c(=O)n3C)CC1` (stereo not given): the activation was 15.6% (active).

`Cc1c(C(=O)NCc2ccc(C#N)cc2)sc(=O)n1Cc1ccc(C(=O)N(C)C)cc1`: the activation was -0.19%.

Regarding `CCOC(=O)CC1=CC(=O)Nc2ccccc2N1`, the activation was 0.86%.

Regarding `COc1ccc(OCC(O)CNC(=O)Nc2ccc(Cl)cc2)cc1` (stereo not given), the activation is 1.9%.

For the molecule `O=C(NCc1ccccc1)C1CCCN(c2nc3ccsc3c(=O)s2)C1` (stereo not given), the activation is 18.9% (active).

`COc1ccc(Br)cc1CN(C)CC(=O)Nc1cc([N+](=O)[O-])ccc1OC`: the activation was 0.64%.

Regarding `CC(C)CC(=O)NC(=S)Nc1ccc(F)cc1F`, the activation is 1.3%.

`Nc1cc(=O)n(Cc2ccccc2)c(=O)n1Cc1ccccc1`: the activation is 0.11%.

On to `COc1ccc(-c2c(-c3ccc(OC)cc3O)nc(C)nc2C(F)(F)F)cc1`, for which the activation was -0.31%.

`CSc1ncccc1C(=O)Nc1nc2ccc(F)cc2s1`: the activation is 3.35%.

Take `CN(CCO)C(=O)c1nc[nH]c1C(=O)N(C)Cc1ccccc1`: the activation is 0.53%.

As for `Cn1c(Nc2ccc(F)cc2)nc2cc(-c3ccsc3)sc2c1=O`, the activation was 1.38%.

Take `Cc1cc2oc(=O)cc(CN3CCN(S(=O)(=O)c4cccs4)CC3)c2cc1C(C)C`: the activation is 1.53%.

For `CCOc1ccccc1NC(=S)NC(=O)CCc1ccccc1`, the activation was -0.34%.

Consider `COc1ccc(N(CCC#N)S(=O)(=O)c2ccc(Cl)cc2)cc1`, for which the activation was 1.81%.

For the molecule `O=C(c1c(Cl)cccc1Cl)N1CCN(c2cccc3[nH]ccc23)CC1`, the activation was 2.17%.

With `NC(=O)c1ccc(NC(=O)COC(=O)c2c3c(nc4ccccc24)/C(=C\c2ccc4c(c2)OCO4)CCC3)cc1`, the activation was 28.9% (active).

As for `Cc1nc(N)c(Br)c(C)c1Br`, the activation is -0.78%.

Turning to `Cc1ccccc1NC(=S)NC(=O)Cc1ccc(Cl)cc1`, the activation is 21.2% (active).

Consider `Cc1cc(F)ccc1S(=O)(=O)Nc1ncnc2scc(-c3ccc(F)cc3)c12`, for which the activation was 0.74%.

For the molecule `C(=N/N1CCN(c2ccccc2)CC1)/c1cccs1`, the activation is 0.31%.

As for `CCN1C(=O)C(=O)N(CC(=O)Nc2cc(C)ccc2C)C1=O`, the activation is 0.48%.

Turning to `COc1cccc(CNC(=O)CN(C)S(=O)(=O)c2ccc3c(c2)c(=O)n(C)c(=O)n3C)c1`, the activation was 1.02%.

For the molecule `C=CCn1c(SCC(N)=O)nnc1-c1cc2c(s1)CCC(CC)C2` (stereo not given), the activation was 0.17%.

In the case of `COc1ccc(NC(=O)CSc2ccc(-c3ccco3)nn2)c(OC)c1`, the activation is 0.21%.

Take `O=C1NC[C@H](CCCCN2C[C@H](Cc3ccc(O)cc3)N(CCc3ccccc3)C(=O)C2=O)N(CCc2ccccc2)C1=O`: the activation was 0.62%.

`COc1ccc2c(c1)CCC/C2=N\OC(=O)c1ccccc1F`: the activation was 1.78%.

Consider `C[C@@H](O)c1nc2ccccc2n1N`, for which the activation is 6.47%.

For the molecule `CC(C)N(Cc1ccccc1)C(=S)Nc1ccc(OC(F)F)cc1`, the activation is 3.54%.

With `COc1cc(C(=O)OCc2cc(=O)n3ccsc3n2)ccc1OC(C)C`, the activation was 1.63%.

In the case of `CCCCC(=O)NCc1ccc(F)cc1`, the activation is -0.33%.

Turning to `COc1ccc2c(c1)[C@H]1[C@H](CO2)[C@H](c2ccccc2)[C@]2(C)C(=O)Nc3cc(F)c(F)cc3C(=O)N12`, the activation was 0.27%.

As for `CCN(CC)c1ccc2oc(=O)c(C)nc2c1`, the activation was 28.8% (active).

As to `O=C(O)c1ccc(S(=O)(=O)N2CCOCC2)o1`, the activation was -0.58%.

With `CC(C)CCN1C(=O)c2ccc(C(=O)Nc3cccc(S(N)(=O)=O)c3)cc2C1=O`, the activation is 1.4%.

For the molecule `Cc1ccc(C(=O)OCC(=O)N2CCCCCC2)cc1S(=O)(=O)N1CCOCC1`, the activation is 0.59%.

In the case of `CC(=O)N1CCCc2cc(S(=O)(=O)N3CCCC(C(=O)N4CCN(c5cccc(Cl)c5)CC4)C3)ccc21` (stereo not given), the activation was 19.9% (active).

With `NC(=O)c1ccsc1NC(=O)COC(=O)COc1ccc(C=O)cc1`, the activation was 16.2% (active).

On to `COc1ccc(OC)c(NC(=O)C2CCCN2S(=O)(=O)c2cccc3nsnc23)c1` (stereo not given), for which the activation is 0.61%.

Turning to `COc1ccc(C(=O)OCC(=O)Nc2cccc(C(C)=O)c2)cc1OC`, the activation is 2.14%.

Consider `C=CCN1C2CCCC1CC(NC(=S)Nc1cccc(OC)c1)C2` (stereo not given), for which the activation is 1.29%.

As for `O=C(Nc1cc(S(=O)(=O)N2CCCCC2)ccc1Cl)C1COc2ccccc2O1` (stereo not given), the activation is 3.15%.

In the case of `O=C(Nc1ncc([N+](=O)[O-])s1)C1COc2ccccc2O1` (stereo not given), the activation was 15.9% (active).

For the molecule `COc1ccc(CCNS(=O)(=O)c2ccc(Cl)s2)cc1OC`, the activation was 0.5%.

As for `Cc1ccc(CN(Cc2cccnc2)C(=S)Nc2cccc(Cl)c2C)cc1`, the activation is 0.06%.

In the case of `C1CC1Cc1noc(CN2CCN(CC3CC3)CC2)n1`, the activation was 1.05%.

In the case of `COc1cc(OC)c(-n2cc(-c3ccc(Cl)cc3)[nH]c2=O)cc1Cl`, the activation was 25.2% (active).

With `Cc1ccc2c(=O)oc(N(C)C)nc2c1`, the activation is -0.31%.

With `NC(=O)C1=C[C@H](c2csc3ccccc23)C[C@H](OCc2ccc(CO)cc2)O1`, the activation is 15.6% (active).

In the case of `OCCN1CCN(c2ncnc3c2ncn3[C@H]2CN(Cc3ccco3)C[C@@H](CO)O2)CC1`, the activation was 0.92%.

For the molecule `CC(=O)c1cccc(NC(=O)[C@@H](NC(N)=O)C(C)C)c1`, the activation is -0.09%.

For the molecule `O=C(O)c1cc(Cl)c(Cl)cc1C(=O)Nc1cccc2ncccc12`, the activation was 20.9% (active).

With `CN(C)CCCCCN(C)Cc1cc2ccccc2o1`, the activation is 0%.

For `COc1cc(NC(=O)c2ccc(CNc3c(N4CCCC4)c(=O)c3=O)cc2)cc(OC)c1OC`, the activation was 0.42%.

Consider `COc1cc(OC)c(C(=S)N2CCCC2)cc1OC`, for which the activation is -0.12%.

Consider `Cc1cc(OCC(=O)Nc2c(C)n(C)n(-c3ccccc3)c2=O)ccc1[N+](=O)[O-]`, for which the activation is 0.08%.

On to `CCc1ccccc1NC(=O)CN(C)S(=O)(=O)c1ccc2c(c1)c(=O)n(C)c(=O)n2C`, for which the activation is 1.14%.

`O=C1Nc2ccccc2NC(c2ccc3c(c2)OCO3)=C1N(Cc1ccc(F)cc1)C(=O)c1ccco1`: the activation is 1.41%.

For the molecule `C=C(C)CSc1nnc(-c2ccc(C)cc2)n1N`, the activation is 0.17%.

On to `COc1ccc(C)cc1NC(=O)C(OC(=O)c1cccc(S(=O)(=O)N(C)c2ccccc2)c1)c1ccccc1` (stereo not given), for which the activation is -0.35%.

As for `N=c1n(Cc2ccc(Cl)cc2)c2ccccc2n1CC(O)c1ccco1` (stereo not given), the activation was 1.71%.

Regarding `Nc1ccc2nc3c(=O)[nH]c(=S)[nH]c3nc2c1`, the activation is 21.2% (active).
